Vc quorum ag-1 = inducers of Vibrio cholerae quorum light production without autoinducers, primary screen, BH1578 luxS cqsA deficient, single point | V. cholerae BH1578 lux reporter, luminescence, 6 h | activation, % at 18.7 µM | 350,000 compounds, 0.16% hits; in the data active means activation mostly above about 9.7%, no sharp cut-off
ugtP null kill = growth inhibition of ugtP-null S. aureus, primary screen, RN4220 ugtP deletion, OD600. 16 h. growth inhibition, % (concentration not given with the values). 330,000 compounds, 0.54% hits; in the data active means growth inhibition above about 68%;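 further: plate controls were untreated wells for no effect and antibiotic for full effect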
TcdB inh = TcdB glycohydrolase inhibitors, primary screen, biochemical, single point, plate reader; Toxin B (Clostridioides difficile), P18177; 350,000 compounds, 0.24% hits; inhibition, % at 9.99 µM; AID 652162, 2013; TcdB glycohydrolase enzymatic assay; in the data active means inhibition above about 10%
Target sequence (P18177 whole entry, looked up): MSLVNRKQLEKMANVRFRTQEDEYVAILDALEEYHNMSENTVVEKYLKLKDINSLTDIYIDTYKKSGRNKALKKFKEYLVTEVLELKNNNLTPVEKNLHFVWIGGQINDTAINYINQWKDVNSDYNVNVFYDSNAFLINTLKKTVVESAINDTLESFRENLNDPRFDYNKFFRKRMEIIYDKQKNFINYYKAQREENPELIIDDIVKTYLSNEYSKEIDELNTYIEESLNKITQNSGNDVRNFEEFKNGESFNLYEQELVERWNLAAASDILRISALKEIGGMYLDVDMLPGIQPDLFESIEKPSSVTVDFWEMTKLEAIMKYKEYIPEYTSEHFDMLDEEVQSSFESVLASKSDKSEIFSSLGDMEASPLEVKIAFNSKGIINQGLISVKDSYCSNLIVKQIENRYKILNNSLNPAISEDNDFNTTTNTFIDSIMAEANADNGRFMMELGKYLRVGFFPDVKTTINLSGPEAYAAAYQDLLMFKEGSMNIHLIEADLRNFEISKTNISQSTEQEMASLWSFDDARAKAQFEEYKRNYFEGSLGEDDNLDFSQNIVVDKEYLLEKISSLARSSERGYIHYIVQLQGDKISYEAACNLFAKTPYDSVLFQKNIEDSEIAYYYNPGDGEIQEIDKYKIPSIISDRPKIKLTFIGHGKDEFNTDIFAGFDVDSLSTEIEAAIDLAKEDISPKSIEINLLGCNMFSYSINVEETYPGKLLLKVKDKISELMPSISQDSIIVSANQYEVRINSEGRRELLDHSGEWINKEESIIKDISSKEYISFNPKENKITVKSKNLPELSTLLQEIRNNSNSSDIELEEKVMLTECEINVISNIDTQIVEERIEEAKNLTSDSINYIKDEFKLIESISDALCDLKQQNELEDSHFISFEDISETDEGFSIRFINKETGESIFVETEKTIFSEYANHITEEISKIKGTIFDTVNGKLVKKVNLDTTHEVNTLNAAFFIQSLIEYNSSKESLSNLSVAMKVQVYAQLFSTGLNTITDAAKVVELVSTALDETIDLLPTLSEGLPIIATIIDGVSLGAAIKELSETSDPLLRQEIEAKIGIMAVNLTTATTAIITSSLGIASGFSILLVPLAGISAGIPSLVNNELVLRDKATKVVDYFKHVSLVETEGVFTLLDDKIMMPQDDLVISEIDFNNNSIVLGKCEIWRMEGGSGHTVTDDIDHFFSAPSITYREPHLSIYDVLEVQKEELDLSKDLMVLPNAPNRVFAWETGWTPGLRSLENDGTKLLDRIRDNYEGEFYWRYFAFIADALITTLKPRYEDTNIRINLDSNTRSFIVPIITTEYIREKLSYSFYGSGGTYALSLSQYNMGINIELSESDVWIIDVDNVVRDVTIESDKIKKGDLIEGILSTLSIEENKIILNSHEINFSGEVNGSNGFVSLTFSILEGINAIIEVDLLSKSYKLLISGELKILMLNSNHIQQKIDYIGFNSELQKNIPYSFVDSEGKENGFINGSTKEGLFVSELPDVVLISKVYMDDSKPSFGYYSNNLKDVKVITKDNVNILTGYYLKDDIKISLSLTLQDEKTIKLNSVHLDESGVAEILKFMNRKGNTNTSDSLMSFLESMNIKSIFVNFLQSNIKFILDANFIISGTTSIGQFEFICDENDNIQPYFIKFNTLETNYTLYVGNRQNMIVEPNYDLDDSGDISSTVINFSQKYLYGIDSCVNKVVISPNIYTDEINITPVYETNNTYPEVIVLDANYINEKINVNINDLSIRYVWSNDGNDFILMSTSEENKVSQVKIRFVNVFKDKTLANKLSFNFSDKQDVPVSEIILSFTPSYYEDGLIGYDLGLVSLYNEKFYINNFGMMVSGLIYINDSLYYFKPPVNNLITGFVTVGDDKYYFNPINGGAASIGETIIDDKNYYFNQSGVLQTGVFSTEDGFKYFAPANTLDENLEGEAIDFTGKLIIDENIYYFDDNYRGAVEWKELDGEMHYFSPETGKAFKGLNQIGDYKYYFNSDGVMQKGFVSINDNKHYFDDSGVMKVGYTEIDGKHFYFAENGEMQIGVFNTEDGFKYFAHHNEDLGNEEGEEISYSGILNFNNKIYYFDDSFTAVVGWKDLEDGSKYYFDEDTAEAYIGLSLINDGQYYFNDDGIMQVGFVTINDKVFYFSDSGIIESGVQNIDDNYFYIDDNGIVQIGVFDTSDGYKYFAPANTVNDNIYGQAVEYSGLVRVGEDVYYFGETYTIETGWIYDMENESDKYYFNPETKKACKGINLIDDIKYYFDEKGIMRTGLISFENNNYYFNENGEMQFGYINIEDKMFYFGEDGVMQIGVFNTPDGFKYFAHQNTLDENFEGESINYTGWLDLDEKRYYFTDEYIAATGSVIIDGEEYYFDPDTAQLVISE
RN4220 kill = growth inhibition of S. aureus RN4220, primary screen, OD600; 16 h; inhibition, % (test concentration not listed); 330,000 compounds, 0.33% hits; AID 1259311, 2017; in the data active means inhibition above about 85%;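 further: plate controls were untreated cells for no effect and reference antibiotic for full effect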
Vc quorum ag-2 = V. cholerae lux activation without autoinducers – BH1578 luxS cqsA deficient, cherry-pick, plate reader, dose response; 620 tested, under 10 active; activation, % at 50 µM; shares compounds with Vc quorum ag-1; AID 602243, 2012; V. cholerae BH1578 lux reporter, luminescence, 6 h; call rule not given here
Starred values were filed as active, the others as inactive. In the library only some 0.67% were active in any assay of this set; here they are far more common.

`CCC(C)NS(=O)(=O)c1ccc(S(=O)(=O)Nc2cc3c(cc2C(C)=O)OCO3)cc1` (stereo not given) gave Vc quorum ag-1 22.2*, ugtP null kill 5.6, RN4220 kill 7.2 and Vc quorum ag-2 0.2.
Screening CCOC(=O)c1cnc(-n2nc(C)cc2C)nc1N(C)C returned Vc quorum ag-1 12.5, ugtP null kill 4.9, RN4220 kill 5.9 and Vc quorum ag-2 2.2.
CC(C)CC(CO)N1CCNCCC1=O (stereo not given) was read as ugtP null kill 4.5 and RN4220 kill 4.1.
CCNC(=S)N(Cc1ccc2c(c1)OCO2)C1CC(=O)N(c2ccc(F)cc2)C1=O (stereo not given) was read as Vc quorum ag-1 5.3, ugtP null kill -13.3 and RN4220 kill 3.8.
For C#CCOCCOCCOCCNc1nc(N2CCN(C(=O)C(CO)n3cc(C(N)C(C)C)nn3)CC2)nc(N2CCN(C(=O)C(C(C)O)n3cc(C(N)CCCCN)nn3)CC2)n1 (stereo not given) the results were ugtP null kill -9.9 and RN4220 kill 2.6.
For c1ccc(OCCSc2nnc3sc4ccccc4n23)cc1 the results were Vc quorum ag-1 inactive, ugtP null kill 3.4, TcdB inh 12.2* and RN4220 kill 9.5.
Cc1cc(NC2CCCCC2)nc(-c2ccccc2O)n1 was read as Vc quorum ag-1 16.7*, ugtP null kill 1.9, RN4220 kill -7.3 and Vc quorum ag-2 5.1.
For Cc1ccc(C2C3C(=O)N(C)C(=O)C3[C@]3(Cc4ccccc4)C(=O)N(Cc4ccccn4)CC(=O)N23)o1 (stereo not given in full) the results were ugtP null kill -1.2 and RN4220 kill 4.5.
Screening COc1ccc(O)c(C(=O)CC(=O)c2ccc(F)cc2)c1 returned Vc quorum ag-1 -6.2.
`CC(=O)c1ccc(Oc2cc(C)nc(NCc3ccccc3)n2)cc1` gave Vc quorum ag-1 25.0*, ugtP null kill -9.0, RN4220 kill -1.7 and Vc quorum ag-2 0.5.
Screening O=C(COC(=O)/C=C/c1ccccc1)NC1CCCC1 returned Vc quorum ag-1 528.9*, ugtP null kill 2.2, TcdB inh -1.5, RN4220 kill -0.4 and Vc quorum ag-2 475.8.
C=C(C)C1CC=C(C)C(=NNC(=O)CNc2ccc(C)cc2C)C1 (stereo not given) was read as ugtP null kill 5.8 and RN4220 kill 4.4.
Cc1ccc(C=NNC(=O)c2nnn(-c3nonc3N)c2CN(C)C)o1 was read as ugtP null kill 7.5 and RN4220 kill 6.0.
`COC(=O)c1ccc(C(NC(=O)OCc2ccccc2)C(F)=CC(C)C(=O)O)cc1` (stereo not given) gave ugtP null kill -0.6 and RN4220 kill 3.1.
For COc1ccc2c(c1)CCCC2NS(=O)(=O)OCC(Cl)(Cl)Cl (stereo not given) the results were Vc quorum ag-1 -4.5, ugtP null kill -31.3, TcdB inh -0.6 and RN4220 kill 13.6.
For Cc1cccc(-c2cc3nc4c(c(N5CCC6(CC5)OCCO6)n3n2)CCCC4)c1 the results were Vc quorum ag-1 1.4, ugtP null kill 1.4, TcdB inh 0.8, RN4220 kill 8.2 and Vc quorum ag-2 -0.1.
For CC(C=NN1CCN(Cc2ccc(C)cc2)CC1)=Cc1ccccc1 the results were ugtP null kill 27.4 and RN4220 kill -0.8.
For CCc1nnc(NC(=O)C2CC(=O)N(c3ccc(C)cc3)C2)s1 (stereo not given) the results were Vc quorum ag-1 12.5, ugtP null kill -3.5, RN4220 kill -0.3 and Vc quorum ag-2 0.2.
Screening CCOc1cc(C=NO)ccc1OCC(=O)Nc1cccc(C)c1 returned ugtP null kill 0.6 and RN4220 kill 4.1.
Screening Cn1c(C(=O)NC2CCCCC2)cc2c(=O)n(C)c3ccccc3c21 returned Vc quorum ag-1 245.3*, ugtP null kill 10.1, TcdB inh -0.6, RN4220 kill 20.1 and Vc quorum ag-2 inactive.
`O=C(NC1CC=CCC(CC(=O)N(CCO)Cc2ccccc2)C(=O)NCC(c2ccccc2)OC1=O)OCC1c2ccccc2-c2ccccc21` (stereo not given) gave ugtP null kill 7.6 and RN4220 kill -4.2.
Screening Cn1c(=O)c2c(nc(C=Cc3cccc(Cl)c3)n2C)n(C)c1=O returned ugtP null kill -9.5 and RN4220 kill 6.6.
`c1ccc(Nc2scc(-c3ccccc3)[n+]2Cc2ccco2)cc1` gave Vc quorum ag-1 10.6, ugtP null kill 22.4, TcdB inh 2.3 and RN4220 kill -6.5.
O=C(COC(=O)/C=C/c1ccc(OC(F)F)cc1)NC1CCCCCC1 was read as Vc quorum ag-1 9.5*, ugtP null kill 5.0, TcdB inh 0.9, RN4220 kill 3.1 and Vc quorum ag-2 0.3.
For O=C(CNc1cc(S(=O)(=O)N2CCOCC2)ccc1N1CCCC1)Nc1ccc(Cl)cc1 the results were Vc quorum ag-1 96.9*, ugtP null kill -6.9, TcdB inh -0.5, RN4220 kill -3.3 and Vc quorum ag-2 0.0.
COc1ccc2nc(SC(C)C(=O)NCC(=O)Nc3ccc(F)c(F)c3F)[nH]c2c1 (stereo not given) was read as Vc quorum ag-1 14.3, ugtP null kill -5.0, TcdB inh 2.0, RN4220 kill -0.8 and Vc quorum ag-2 0.0.
Screening NS(=O)(=O)c1cc(C(=O)OCC(=O)NC2CCCCCCC2)ccc1Cl returned Vc quorum ag-1 14.3, ugtP null kill 4.3, TcdB inh 0.8, RN4220 kill 2.0 and Vc quorum ag-2 -0.1.
CC(C)=CCC[C@](C)(OC1OC(COC2OCC(OC3OCC(O)C(O)C3O)C(O)C2O)C(O)C(O)C1O)C1CC[C@]2(C)C1C(O)CC1[C@@]3(C)CCC(O)C(C)(C)C3C(O)C[C@]12C (stereo not given in full) was read as ugtP null kill -15.3 and RN4220 kill 5.7.
OCCC1CC(O)C(O)[C@@]2(Cc3ccccc3O2)O1 (stereo not given in full) was read as ugtP null kill 1.8 and RN4220 kill 4.0.
Screening Cc1ccc(C(=O)COc2cc(C)nc3nncn23)cc1 returned Vc quorum ag-1 923.3*, ugtP null kill 6.6, TcdB inh 1.6, RN4220 kill 4.2 and Vc quorum ag-2 inactive.
CC(=O)Nc1ccc(S(=O)(=O)Nc2cc3c(cc2C(C)=O)OCO3)cc1 was read as Vc quorum ag-1 inactive, ugtP null kill 5.5, TcdB inh 0.5 and RN4220 kill 2.8.
CCc1sc(N(C(=O)Cc2ccccc2)c2cccc(F)c2)nc1-c1ccc(C)cc1 was read as Vc quorum ag-1 12.5, ugtP null kill 55.8, RN4220 kill -11.3 and Vc quorum ag-2 -0.2.
O=[N+]([O-])c1ccc(C=NNc2nc(N3CCCCCC3)nc(N3CCCCCC3)n2)o1 was read as ugtP null kill 78.5 and RN4220 kill 75.6.
`CCOCCCN1CC(C(=O)NCCc2ccc(C)cc2)CC1=O` (stereo not given) gave Vc quorum ag-1 16.7*, ugtP null kill -4.2, RN4220 kill -13.0 and Vc quorum ag-2 0.4.
`O=C1CCN(Cc2ccc(O)cc2)CCN1C(CO)c1ccccc1` (stereo not given) gave ugtP null kill 0.9 and RN4220 kill 4.1.

Compound activity deposited in PubChem by several laboratories.
